Data on 14 compounds can be found in PubChem BioAssay (NCATS).

Where “and” joins values, the source holds several entries; their conditions need not be identical. Identical values can stand only once. A number with no mark means an inactive call. Inconclusive results are not listed. Calls of active or inactive are those of the source. Unless noted, the call rests on the fitted dose curve.

Assay [1] deals with Bile acid receptor (Homo sapiens) (UniProt Q96RI1). Nature of the assay: qHTS assay for small molecule agonists of farnesoid X receptor signaling (AID 588527).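 Further: series mostly up to about 77 µM; 0% = vehicle basal and 100% = reference agonist.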 Particulars: HEK293T FXR-UAS-bla, beta-lactamase ratio, 16 h; activation: hits give high values. The procedure, abridged:
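FXR-UAS-bla HEK293T, 10% dialyzed FBS; cpds up to 92 uM titration, 16 h 37 C; CCF4 dye 2 h RT; fluorescence. Normalized to chenodeoxycholic acid 100 uM (100%) and DMSO (0%); Hill fit gives EC50, efficacy.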

Assay [2] concerns the target Glucocorticoid receptor (Homo sapiens) (UniProt P04150). Nature of the assay: qHTS assay for small molecule antagonists of glucocorticoid receptor signaling (AID 588533; active means well fitted inhibition curve with a large enough effect in the signal ratio, with a control signal flat, not every such curve was filed as active; the % refers to the signal ratio;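 further: cells stimulated with 2 nM dexamethasone as agonist; potency means the concentration at half of the fitted maximal effect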). The procedure, abridged:
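Antagonist-mode qHTS: compound titrations added to GRE-bla HeLa cells, then dexamethasone 2 nM final; 18 h, 37 C. CCF4 FRET fluorescence normalized to dexamethasone and DMSO; IC50 from Hill fit.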
In general terms: Quantitative high-throughput screening tests each substance at several concentrations.

In assay [3] the target is Peroxisome proliferator-activated receptor delta (Homo sapiens) (UniProt Q03181). Nature of the assay: qHTS assay for small molecule agonists of peroxisome proliferator-activated receptor delta signaling (AID 588534).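 Further: 0% = DMSO basal wells and 100% = positive control agonist at 10 µM.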 The procedure, abridged:
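Reporter cells were plated and held 5 hrs at 37 C before compounds were added. After 18 hrs at 37 C, CCF4 dye was loaded for 2 hrs at RT and fluorescence measured.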

The target of assay [4] is Vitamin D3 receptor (Homo sapiens) (UniProt P11473). Nature of the assay: qHTS assay for small molecule antagonists of vitamin D receptor signaling (AID 588541).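 Further: receptor activated by calcitriol during compound treatment; series mostly up to about 77 µM; on the % scale 0 is the no-effect control and ±100 the full control effect.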 The procedure, abridged: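 VDR-UAS-bla HEK293T cells (2000/well, 2% charcoal-stripped FBS) were treated with titrated compounds plus 1-alpha,25-dihydroxyvitamin D3 (50 nM or 3 nM final) for 16 h at 37 C. CCF4 beta-lactamase fluorescence was read; Hill fits gave IC50.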

Assay [5] addresses Thyroid hormone receptor beta (Homo sapiens) (UniProt P10828). Nature of the assay: qHTS assay for small molecule agonists of thyroid hormone receptor beta signaling (AID 588545). The procedure, abridged:
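Agonist-mode beta-lactamase reporter assay, HEK 293 cells, 2% charcoal/dextran FBS; cells plated 4 hrs, compound 18 hrs at 37 C, CCF4 2 hrs RT. Normalized to 10 nM T3 (100%) and DMSO (0%); Hill fit gives EC50, efficacy.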

Assay [6] shares this target. Nature of the assay: qHTS assay for small molecule antagonists of thyroid hormone receptor beta signaling (AID 588547; active means well fitted inhibition curve with a large enough effect in the signal ratio, with a control signal flat, not every such curve was filed as active; the % refers to the signal ratio;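 further: cells stimulated with 0.4 nM T3 agonist during compound exposure; series mostly up to about 77 µM; on the % scale 0 is the no-effect control and ±100 the full control effect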). Conditions: TR-UAS-bla HEK293, beta-lactamase ratio, antagonist mode, 18 h. The procedure, abridged: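 TR-UAS-bla GripTite HEK293 cells in 2% charcoal/dextran FBS medium were preincubated 4 h at 37 C, given compound (0.59 nM to 92 uM) plus 0.4 nM T3 (final) for 18 h, then CCF4 for 2 h at RT; Hill fit gave IC50.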

Assay [7] in a line: qHTS assay for small molecule activators of the p53 signaling pathway (AID 651743; active means well fitted activation curve with a large enough effect in the signal ratio, not every such curve was filed as active; the % refers to the signal ratio; further: series mostly up to about 92 µM; % of control where 0% means no effect). Conditions: HCT-116 p53RE-bla, beta-lactamase FRET ratio, 16 h; activation: hits give high values. The procedure, abridged: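 p53RE-bla HCT-116 cells with a stably integrated beta-lactamase reporter under p53 response elements were plated, rested 5 hours at 37 C/5% CO2, then exposed to compounds in DMSO for 16 hours at 37 C. LiveBLAzer B/G FRET substrate was read after 2 hours at room temperature.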

A short description of assay [8]: qHTS assay for environmental chemicals that activate the Aryl hydrocarbon Receptor (AhR) signaling pathway (AID 651777; active means well fitted curve in the direction sought with a large enough effect; an effect the other way counts as inactive or inconclusive; further: % of control where 0% means no effect; nearly all actives have a fitted effect of over 15% in size). Conditions: 1A2-DRE human hepatoma cells, luciferase, 24 h; activation: hits give high values. The procedure, abridged:
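Concentration–response screening used 1,200 1A2-DRE cells per well, 24 hr compound exposure (37 C, 5% CO2), and One-Glo luminescence as the AhR-driven CYP1A2 reporter signal.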

Assay [9] deals with Peroxisome proliferator-activated receptor alpha (Homo sapiens) (UniProt Q07869). Nature of the assay: qHTS assay for small molecule agonists of the peroxisome proliferator-activated receptor alpha (PPARalpha) signaling pathway (AID 651778; active means well fitted curve in the direction sought with a large enough effect; an effect the other way counts as inactive or inconclusive; further: % of control where 0% means no effect). Particulars: PathHunter PPARalpha complementation, chemiluminescence, 6 h; max response: hits give high values. The procedure, abridged: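 Cells plated at 2,000/well and held overnight at 37 C, 5% CO2, then compound added by pin tool for 6 hr; after PathHunter detection reagent and 60 min at room temperature, chemiluminescence from enzyme complementation was read.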

A short description of assay [10]: qHTS assay for small molecule agonists of the antioxidant response element (ARE) signaling pathway measured by Nrf2-dependant transcriptional activity (AID 720636; active means well fitted curve in the direction sought with a large enough effect in the repeat runs; an effect the other way counts as inactive or inconclusive;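 further: HepG2 cells with an ARE-driven luciferase reporter; % of control where 0% means no effect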). The procedure, abridged:
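Attachment 6 hr at 37 C, then compound versus DMSO vehicle for 16 hr in ARE-luc HepG2 cells (1% dialyzed FBS); luminescence recorded 30 min after ONE-Glo addition at room temperature.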

Assay [11] is described as follows: qHTS assay for small molecule agonists of the antioxidant response element (ARE) signaling pathway measured by Nrf2-dependant transcriptional activity - cell viability counter screen (AID 720653; active means well fitted curve in the direction sought with a large enough effect in the repeat runs; an effect the other way counts as inactive or inconclusive; further: on the % scale 0 is the no-effect control and ±100 the full control effect). Particulars: ARE-bla HepG2 viability, CellTiter-Glo ATP luminescence, 16 h; max response: hits give low values. The procedure, abridged:
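ARE-bla HepG2 cells (2,000/well) rested 5 hrs at 37C/5% CO2, then exposed to compounds in DMSO for 16 hrs. Viability was read in the same wells as intracellular ATP by luminescence, 30 min at room temperature after reagent addition.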

Assay [12] in a line: qHTS assay for cell viability of HEK293 cells (AID 743288; active means well fitted curve in the direction sought with a large enough effect; an effect the other way counts as inactive or inconclusive; further: on the % scale 0 is the no-effect control and ±100 the full control effect; nearly all actives have a fitted effect of over 50% in size). Conditions: ATP luminescence (CellTiter-Glo), 18 h; max response: hits give low values. The procedure, abridged:
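Environmental chemicals tested in qHTS format against parental HEK293 cells; 18 h treatment, 37 C; read-out ATP luminescence (CellTiter-Glo), 30 min RT development.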

The target of assay [13] is Glucocorticoid receptor (Homo sapiens) (UniProt P04150). Nature of the assay: qHTS assay for small molecule agonists of glucocorticoid receptor signaling (AID 588532; active means well fitted curve in the direction sought with a large enough effect in the signal ratio, with a control signal flat; the % refers to the signal ratio;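 further: 100% = dexamethasone at 0.1 µM and 0% = DMSO only wells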). Conditions: HeLa MMTV-bla, beta-lactamase ratio, agonist, 18 h; activation: hits give high values, percent of dexamethasone control, DMSO zero. The procedure, abridged:
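MMTV-bla HeLa, beta-lactamase reporter; medium with 1% charcoal/dextran-stripped FBS; cpds up to 92 uM, 18 h, 37 C; CCF4 readout 460/530 nm; Hill fit → EC50, efficacy vs 0.1 uM dexamethasone = 100%.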

Assay [14] can be described thus: qHTS assay for small molecule agonists of the antioxidant response element (ARE) signaling pathway (AID 651741; active means well fitted activation curve with a large enough effect in the signal ratio; the % refers to the signal ratio; further: potency means the concentration at half of the fitted maximal effect). The procedure, abridged: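 ARE-bla HepG2 cells (beta-lactamase reporter under ARE control) were plated at 2,000 cells/well, preincubated 5 h at 37 C/5% CO2, then treated with DMSO-dissolved compounds for 16 h at 37 C; LiveBLAzer B/G FRET substrate added, fluorescence read after 2 h at room temperature.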

A short description of assay [15]: qHTS assay for small molecule activators of the nuclear factor-kappa B (NF-kB) signaling pathway (AID 651749; active means well fitted activation curve with a large enough effect in the signal ratio; the % refers to the signal ratio; further: series mostly up to about 77 µM; % of control where 0% means no effect). Particulars: NF-kB-bla ME-180 cells, beta-lactamase FRET ratio, 16 h; activation: hits give high values. The procedure, abridged: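 ME-180 cells stably carrying a beta-lactamase reporter under an NF-kB response element were exposed to compound or DMSO vehicle for 16 hr at 37C, 5% CO2. Pathway activation was read by FRET, since reporter expression disrupts FRET.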

The nature of assay [16]: qHTS assay for cell viability of the p53RE-bla HCT-116 cell line (AID 743292; active means well fitted curve in the direction sought with a large enough effect; an effect the other way counts as inactive or inconclusive; further: on the % scale 0 is the no-effect control and ±100 the full control effect; nearly all actives have a fitted effect of over 55% in size). The procedure, abridged:
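Compound-exposed HCT-116 (p53RE-bla) cells, 4,000 per well, were kept 16 h at 37 C following a 5 h preincubation. Cell number was estimated from total ATP by CellTiter-Glo luminescence read after 30 min at room temperature.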

For assay [17], the target named is Nuclear receptor subfamily 1 group I member 2 (Rattus norvegicus) (UniProt Q9R1A7). Nature of the assay: qHTS assay for small molecule activators of the rat pregnane X receptor (rPXR) signaling pathway (AID 651751; call rule not given here; further: 0% is about no effect). Conditions: rPXR reporter cells, luciferase (One-Glo), 24 h.
A short description of assay [18]: qHTS assay for small molecule activators of the human pregnane X receptor (PXR) signaling pathway (AID 720659; call rule not given here; further: 0% is about no effect).

Peroxisome proliferator-activated receptor delta (Homo sapiens), sequence (Q03181 whole entry, looked up): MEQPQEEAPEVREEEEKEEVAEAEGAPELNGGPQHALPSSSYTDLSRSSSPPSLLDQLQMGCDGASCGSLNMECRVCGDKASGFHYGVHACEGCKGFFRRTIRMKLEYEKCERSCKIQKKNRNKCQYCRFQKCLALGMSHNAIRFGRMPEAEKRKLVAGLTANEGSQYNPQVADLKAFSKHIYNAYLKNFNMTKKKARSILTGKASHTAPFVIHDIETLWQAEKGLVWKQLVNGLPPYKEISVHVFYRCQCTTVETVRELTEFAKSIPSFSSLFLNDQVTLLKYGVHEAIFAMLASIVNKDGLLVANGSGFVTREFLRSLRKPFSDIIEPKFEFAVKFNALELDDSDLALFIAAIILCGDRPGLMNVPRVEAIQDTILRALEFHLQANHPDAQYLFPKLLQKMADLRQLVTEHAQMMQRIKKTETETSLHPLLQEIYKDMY
Thyroid hormone receptor beta (Homo sapiens), sequence (P10828 whole entry, looked up): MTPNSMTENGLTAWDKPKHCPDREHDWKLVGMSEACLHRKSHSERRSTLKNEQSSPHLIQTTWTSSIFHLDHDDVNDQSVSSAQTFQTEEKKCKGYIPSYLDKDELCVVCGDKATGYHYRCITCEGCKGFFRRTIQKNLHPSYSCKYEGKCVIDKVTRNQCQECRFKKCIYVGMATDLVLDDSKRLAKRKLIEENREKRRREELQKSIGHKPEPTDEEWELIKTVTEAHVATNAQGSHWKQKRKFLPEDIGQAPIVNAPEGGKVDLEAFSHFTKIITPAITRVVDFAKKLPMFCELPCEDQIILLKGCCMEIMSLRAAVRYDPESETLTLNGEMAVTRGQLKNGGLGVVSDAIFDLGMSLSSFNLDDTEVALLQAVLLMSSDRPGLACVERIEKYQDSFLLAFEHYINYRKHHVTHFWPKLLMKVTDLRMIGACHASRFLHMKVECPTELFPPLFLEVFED
Bile acid receptor (Homo sapiens), sequence (Q96RI1 whole entry, looked up): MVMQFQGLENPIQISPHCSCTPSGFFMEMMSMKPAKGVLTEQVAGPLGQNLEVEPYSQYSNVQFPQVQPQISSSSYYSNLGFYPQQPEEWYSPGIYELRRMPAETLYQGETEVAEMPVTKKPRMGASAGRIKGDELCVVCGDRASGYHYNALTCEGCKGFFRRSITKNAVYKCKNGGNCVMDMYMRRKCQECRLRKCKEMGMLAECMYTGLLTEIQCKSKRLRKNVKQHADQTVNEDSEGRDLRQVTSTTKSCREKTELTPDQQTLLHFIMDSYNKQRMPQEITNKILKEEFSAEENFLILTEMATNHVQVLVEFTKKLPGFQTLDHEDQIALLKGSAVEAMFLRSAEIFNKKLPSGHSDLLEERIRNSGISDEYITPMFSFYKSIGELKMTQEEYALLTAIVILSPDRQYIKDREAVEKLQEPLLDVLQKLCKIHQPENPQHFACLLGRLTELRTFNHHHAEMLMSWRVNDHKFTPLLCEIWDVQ
Glucocorticoid receptor (Homo sapiens), sequence (P04150 whole entry, looked up): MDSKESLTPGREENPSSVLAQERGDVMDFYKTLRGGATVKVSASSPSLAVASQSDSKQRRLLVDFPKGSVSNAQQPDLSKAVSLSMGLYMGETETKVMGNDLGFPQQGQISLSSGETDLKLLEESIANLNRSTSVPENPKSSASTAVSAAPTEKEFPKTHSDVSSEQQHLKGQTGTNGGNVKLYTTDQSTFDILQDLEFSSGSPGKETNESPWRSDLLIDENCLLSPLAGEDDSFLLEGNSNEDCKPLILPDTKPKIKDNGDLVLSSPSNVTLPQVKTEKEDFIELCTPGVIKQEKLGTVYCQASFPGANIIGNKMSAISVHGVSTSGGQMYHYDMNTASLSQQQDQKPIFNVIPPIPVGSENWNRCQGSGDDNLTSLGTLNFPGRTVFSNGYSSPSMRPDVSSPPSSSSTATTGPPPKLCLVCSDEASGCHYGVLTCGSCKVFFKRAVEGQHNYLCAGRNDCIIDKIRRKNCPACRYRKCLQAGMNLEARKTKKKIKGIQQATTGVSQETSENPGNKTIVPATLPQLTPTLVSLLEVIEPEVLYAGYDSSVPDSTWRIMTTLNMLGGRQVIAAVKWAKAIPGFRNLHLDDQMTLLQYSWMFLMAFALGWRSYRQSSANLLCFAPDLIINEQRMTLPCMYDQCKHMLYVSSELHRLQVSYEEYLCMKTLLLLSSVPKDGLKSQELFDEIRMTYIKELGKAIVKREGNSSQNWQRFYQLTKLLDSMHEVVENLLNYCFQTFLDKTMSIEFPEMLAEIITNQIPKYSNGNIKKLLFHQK
Peroxisome proliferator-activated receptor alpha (Homo sapiens), sequence (Q07869 whole entry, looked up): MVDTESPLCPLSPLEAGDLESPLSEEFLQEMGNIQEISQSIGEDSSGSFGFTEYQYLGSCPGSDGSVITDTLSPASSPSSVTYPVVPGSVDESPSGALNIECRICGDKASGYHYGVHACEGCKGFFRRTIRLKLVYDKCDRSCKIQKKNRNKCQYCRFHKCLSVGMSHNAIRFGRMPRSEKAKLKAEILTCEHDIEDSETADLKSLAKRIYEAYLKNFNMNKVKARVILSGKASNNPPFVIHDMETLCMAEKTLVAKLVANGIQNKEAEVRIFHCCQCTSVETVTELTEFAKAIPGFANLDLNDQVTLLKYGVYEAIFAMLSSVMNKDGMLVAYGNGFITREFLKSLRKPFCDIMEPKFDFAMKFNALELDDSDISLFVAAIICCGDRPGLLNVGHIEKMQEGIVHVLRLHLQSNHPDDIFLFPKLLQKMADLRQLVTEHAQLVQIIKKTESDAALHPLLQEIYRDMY
Vitamin D3 receptor (Homo sapiens), sequence (P11473 whole entry, looked up): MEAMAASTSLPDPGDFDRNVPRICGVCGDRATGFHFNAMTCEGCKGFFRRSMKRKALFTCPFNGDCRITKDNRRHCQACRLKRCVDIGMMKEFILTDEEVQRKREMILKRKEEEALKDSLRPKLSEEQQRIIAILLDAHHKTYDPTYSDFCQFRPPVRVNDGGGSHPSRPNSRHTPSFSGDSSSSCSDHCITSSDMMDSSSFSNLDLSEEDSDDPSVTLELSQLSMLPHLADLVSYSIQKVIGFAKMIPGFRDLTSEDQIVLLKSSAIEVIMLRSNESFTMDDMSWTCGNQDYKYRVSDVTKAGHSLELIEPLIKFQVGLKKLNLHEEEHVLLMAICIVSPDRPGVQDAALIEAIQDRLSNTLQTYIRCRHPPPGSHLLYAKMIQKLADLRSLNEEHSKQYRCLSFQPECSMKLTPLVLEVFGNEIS
Nuclear receptor subfamily 1 group I member 2 (Rattus norvegicus), sequence (Q9R1A7 whole entry, looked up): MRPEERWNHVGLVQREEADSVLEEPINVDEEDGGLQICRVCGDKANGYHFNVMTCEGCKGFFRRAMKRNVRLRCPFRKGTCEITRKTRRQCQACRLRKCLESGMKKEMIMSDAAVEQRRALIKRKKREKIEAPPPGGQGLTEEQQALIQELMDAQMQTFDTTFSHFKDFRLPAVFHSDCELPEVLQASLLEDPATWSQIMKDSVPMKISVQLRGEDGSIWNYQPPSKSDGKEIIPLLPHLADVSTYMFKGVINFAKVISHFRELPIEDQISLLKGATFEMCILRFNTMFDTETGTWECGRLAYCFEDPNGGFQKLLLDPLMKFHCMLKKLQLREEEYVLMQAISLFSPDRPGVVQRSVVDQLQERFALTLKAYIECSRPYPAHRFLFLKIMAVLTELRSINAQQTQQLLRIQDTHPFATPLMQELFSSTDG

For the compound `CC(C)(C)C(O)/C(=C\c1ccc(Cl)cc1Cl)n1cncn1` (centres undefined), the activation in [1] is 1.69%; in assay [7], 9.12%; in assay [8], 6.02%. Also, the Potency in [2] is 35.5 µM (active). Further, the outcome in assay [3] was inactive. Besides, the Potency entry in assay [4], in assay [5] and in assay [10] was “inactive” in each case. In assay [6], the activity change % (negative = inhibition) is -35.6%. Further, the max response in assay [9] was 1.97%; in assay [11], -10.7%; in [12] it was -6.74%.

In the case of `CC(C)OC(=O)c1ccccc1C(=O)OC(C)C`, the activation in assay [1] is 0.429%. Moreover, the compound was called inactive in [3].

As to `Cc1ccc(C(=O)c2ccccc2)cc1`, in [1], the activation is -0.352%. The result in assay [3] was inactive.

For the compound `CC(=O)CC(=O)Nc1ccc(C)cc1C`, in [1], the activation is 0.192%. For the same compound, the result in assay [3] was inactive.

As to `Cc1ccc2c(c1[N+](=O)[O-])C(=O)c1ccccc1C2=O`, the activation in assay [1] is -4.5%. The compound was classed as inactive in assay [3].

In the case of `NNS(=O)(=O)c1ccc(Oc2ccc(S(=O)(=O)NN)cc2)cc1`, in assay [1], the activation is -0.0085%. Besides, the compound was called inactive in [3].

Regarding `CC[C@H]1CCCC(O[C@H]2CC[C@H](N(C)C)[C@@H](C)O2)[C@@H](C)C(=O)C2=C[C@@H]3[C@@H](C=C[C@@H]4C[C@@H](O[C@@H]5O[C@@H](C)[C@H](OC)[C@@H](OC)[C@H]5OC)C[C@@H]34)[C@@H]2CC(=O)O1` (some centres undefined), the activation in assay [1] was 3.6%; in [13] it was -4.34%; in [7], -4.77%; in assay [15] it was -0.423%; in assay [8], -0.354%. Also, the Potency result in [5], in [10] and in assay [16] was “inactive” each time. The activity change % (negative = inhibition) in assay [6] is -5.92%. Moreover, in assay [14], the Potency was 48.6 µM (active). For the same compound, the max response is 3.99% in assay [11] and -7.6% in assay [17]. The compound was called inactive in [18].

For the compound `O=C(O)CCCCCCCCC(=O)O`, in assay [1], the activation is -3.53%. The outcome in assay [3] was inactive.

For the compound `COC(=O)c1ccc(C=O)cc1`, the activation in assay [1] is 0.0505% and 0.394%. Moreover, the compound was classed as inactive in [3].

Regarding `CC#N`, the activation in assay [1] was -1.26%. Also, the compound was called inactive in assay [3].

Regarding `C=Cc1ccc(P(c2ccccc2)c2ccccc2)cc1`, in assay [1], the activation is -1.25%. The compound was called inactive in assay [3].

As to `CC(C)Cc1nccs1`, the activation in [1] is -0.154%. Moreover, in [3], the compound was called inactive.

`CC(C)OCC1CO1` (centres undefined): the activation in [1] was -0.0386%. In assay [3], the result was inactive.

In the case of `CSCCC=O`, the activation in assay [1] is -2.56%. The outcome in assay [3] was inactive.
